Among the test systems are TTK; TXK; TYRO3; ULK1; ULK2; ULK3; VRK2; WEE1; WEE2; WNK1; WNK2; WNK3; WNK4.
Holding throughout (details): concentration: 1 μM, replicates: in singlicate; n = 1
Assay [1] relates to TYK2(JH1domain-catalytic).
The test system of assay [2] is TYK2(JH2domain-pseudokinase).
In a further assay the test system is T1, VEGFR2.
T1 construct: gene KDR

Another assay deals with T2, VPS34.
T2 construct: gene PIK3C3

For another assay, the system named is T3, YANK1.
T3 construct: gene STK32A

A further assay concerns T4, YANK2.
T4 construct: gene STK32B

In the next assay the test system is T5, YANK3.
T5 construct: gene STK32C
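Also: KINOMEscan kinase panel screen.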

As for `O=C1NC(=O)C(N2CCc3ccccc32)=C1c1ccccc1Cl` [SB-373598], the “%Inh” value with TTK came to 65%; with TXK it was 28%; in assay [1], 0%; in [2], 0%; in the assay on TYRO3, 0%; with ULK1 it was 61%. Also, the “%Inh” value is given as 6% in the assay on ULK2; 39% in the assay with ULK3; 2% in the assay on VEGFR2; 16% in the assay with VPS34; 0% in the assay on VRK2; 6% in the assay with WEE1. Besides, the “%Inh” value with WEE2 is given as 9%; with WNK1, 0%; in the assay with WNK2, 2%; in the assay on WNK3, 22%; with WNK4, 75%; in the assay with YANK1, 13%. Also, the “%Inh” value is listed as 16% in the assay on YANK2 and 20% with YANK3.

As for `CN1C(=O)C(Nc2ccc(Cl)c(C(=O)O)c2)=C(c2ccc(Cl)cc2)C1=O` [SB-404290], the “%Inh” value in the assay on TTK worked out at 22%; in the assay on TXK, 0%; in [1] it was 0%; in assay [2], 0%; with TYRO3, 0%; with ULK1, 2%. For the same molecule, the “%Inh” value in the assay with ULK2 is reported as 2%; with ULK3, 24%; with VEGFR2, 6%; in the assay with VPS34, 28%; in the assay on VRK2, 0%; in the assay with WEE1, 0%. Also, the “%Inh” value worked out at 21% with WEE2; 0% with WNK1; 0% in the assay with WNK2; 5% in the assay with WNK3; 16% in the assay with WNK4; 0% in the assay on YANK1. The “%Inh” value in the assay with YANK2 and with YANK3 was 0% each time.

`Fc1cc(Cl)ccc1Nc1ccnc2cc(-c3ccc(CN4CCCCC4)o3)ccc12` [GW560116]: the “%Inh” value with TTK is listed as 0%; in the assay with TXK, 23%; in assay [1], 27%; in [2], 18%; in the assay with TYRO3, 0%; with ULK1 it was 0%. For the same molecule, the “%Inh” value in the assay with ULK2 stood at 0%; in the assay on ULK3 it was 0%; in the assay on VEGFR2 it was 6%; with VPS34 it was 22%; with VRK2 it was 38%; in the assay with WEE1 it was 0%. Further, the “%Inh” value in the assay on WEE2 came to 4%; in the assay on WNK1 it was 0%; with WNK2, 0%; in the assay with WNK3, 34%; in the assay on WNK4, 49%; in the assay on YANK1, 0%. Moreover, the “%Inh” value in the assay on YANK2 and in the assay with YANK3 was 0% in each case.

As to `CS(=O)(=O)c1ccc(-c2c(-c3ncn[nH]3)sc(N3CCOCC3)c2C#N)cc1`, the “%Inh” value in the assay on TTK is recorded as 21%; in the assay with TXK it was 0%; in assay [1], 0%; in assay [2], 0%; with TYRO3, 0%; in the assay on ULK1, 3%. Moreover, the “%Inh” value was found to be 36% in the assay on ULK2; 7% in the assay with ULK3; 8% in the assay on VEGFR2; 86% in the assay on VPS34; 0% with VRK2; 0% with WEE1. Besides, the “%Inh” value in the assay on WEE2 was 10%; in the assay on WNK1, 0%; in the assay with WNK2, 11%; with WNK3, 0%; with WNK4, 0%; in the assay on YANK1, 27%. Also, the “%Inh” value with YANK2 is 0%; in the assay with YANK3, 16%.

For `CC1=C(C(=O)Nc2cc3cn[nH]c3cc2F)C(c2ccc(C(F)(F)F)cc2)CC(=O)N1` (stereo not drawn) [GSK429286], the “%Inh” value in the assay with TTK is recorded as 25%; in the assay with TXK, 21%; in assay [1] it was 14%; in assay [2], 3%; in the assay on TYRO3 it was 12%; with ULK1 it was 0%. Further, the “%Inh” value turned out to be 0% in the assay with ULK2; 34% in the assay on ULK3; 0% with VEGFR2; 0% in the assay on VPS34; 0% with VRK2; 12% with WEE1. Further, the “%Inh” value in the assay on WEE2 turned out to be 20%; with WNK1, 20%; with WNK2, 61%; in the assay on WNK3, 3%; with WNK4, 0%; with YANK1, 8%. In addition, the figures for the “%Inh” value with YANK2 and with YANK3 were 0% and 24%, respectively.

For `CCn1c(-c2cccnc2O)nc2cnccc21` [SB-736715], the “%Inh” value (with TTK; with TXK; in [1]; in assay [2]; in the assay on TYRO3; with ULK1) was 0% in each case. Further, the “%Inh” value in the assay on ULK2 was found to be 0%; in the assay with ULK3, 0%; with VEGFR2 it was 0%; with VPS34, 0%; in the assay on VRK2, 77%; in the assay with WEE1 it was 0%. Besides, the “%Inh” value with WEE2 stood at 84%; in the assay with WNK1, 0%; in the assay on WNK2, 24%; in the assay on WNK3 it was 0%; in the assay with WNK4, 0%; with YANK1, 0%. For the same molecule, the “%Inh” value in the assay on YANK2 and with YANK3 was 0% in each case.

Turning to `CC(C)(C)c1ccc(C(=O)Nc2cn3cc(Cl)ccc3n2)cc1`, the “%Inh” value in the assay on TTK was 0%; in the assay with TXK it was 0%; in assay [1], 0%; in assay [2], 0%; in the assay on TYRO3, 9%; in the assay on ULK1 it was 0%. For the same molecule, the “%Inh” value in the assay with ULK2 is on record as 0%; in the assay with ULK3, 10%; in the assay with VEGFR2, 12%; in the assay on VPS34, 13%; in the assay with VRK2, 0%; with WEE1, 0%. Besides, the “%Inh” value in the assay with WEE2, with WNK1, with WNK2, with WNK3, in the assay on WNK4 and with YANK1 was 0% each time. Further, the “%Inh” value in the assay on YANK2 amounted to 0%; with YANK3 it was 3%.

On to `Cc1cccc(-c2nc(-c3ccc(S(C)(=O)=O)cc3)sc2-c2ccnc(NCCc3ccccc3)c2)c1`, for which the “%Inh” value in the assay with TTK is 10%; in the assay on TXK, 6%; in assay [1], 0%; in assay [2], 18%; in the assay with TYRO3 it was 0%; with ULK1, 0%. Further, the “%Inh” value in the assay with ULK2 is recorded as 8%; in the assay on ULK3 it was 0%; in the assay with VEGFR2, 0%; in the assay with VPS34, 82%; in the assay on VRK2, 0%; with WEE1 it was 0%. Further, the “%Inh” value came out at 9% with WEE2; 0% with WNK1; 0% in the assay on WNK2; 0% in the assay on WNK3; 0% with WNK4; 0% in the assay on YANK1. Besides, the “%Inh” value with YANK2 is reported as 13%; in the assay on YANK3, 14%.

Regarding `O=S(=O)(c1ccc(-c2ccnc3[nH]ccc23)cc1)N1CCCC1` [GSK846226], the “%Inh” value in the assay on TTK is reported as 20%; in the assay with TXK, 9%; in [1], 62%; in assay [2], 20%; with TYRO3, 0%; in the assay on ULK1, 19%. The “%Inh” value in the assay on ULK2 came to 0%; in the assay on ULK3 it was 27%; with VEGFR2, 15%; in the assay on VPS34, 46%; in the assay with VRK2, 0%; in the assay on WEE1, 8%. The “%Inh” value came out at 2% in the assay with WEE2; 5% with WNK1; 7% with WNK2; 3% with WNK3; 0% in the assay with WNK4; 11% with YANK1. In addition, the “%Inh” value with YANK2 and with YANK3 was 0% throughout.

`Cn1ccc2ncnc(Oc3ccc(NC(=O)Nc4ccccc4)cc3)c21`: the “%Inh” value with TTK came to 0%; in the assay with TXK, 1%; in [1], 0%; in assay [2], 0%; in the assay on TYRO3, 0%; in the assay with ULK1 it was 0%. Further, the “%Inh” value in the assay on ULK2 is on record as 0%; with ULK3, 3%; with VEGFR2 it was 97.8%; with VPS34 it was 0%; in the assay on VRK2, 0%; in the assay on WEE1 it was 0%. Besides, the “%Inh” value in the assay with WEE2 is 0%; in the assay on WNK1, 0%; in the assay on WNK2 it was 0%; in the assay on WNK3, 0%; with WNK4, 1%; in the assay with YANK1 it was 17%. Moreover, the “%Inh” value in the assay with YANK2 and in the assay on YANK3 was 0% in each case.

In the case of `COc1cc2ncn(-c3cc(OCC4CCCO4)c(C(N)=O)s3)c2cc1OC` (stereo not drawn) [GSK204607], the “%Inh” value in the assay on TTK amounted to 0%; with TXK it was 9%; in assay [1], 15%; in assay [2], 31%; in the assay with TYRO3 it was 0%; in the assay on ULK1, 0%. Further, the “%Inh” value in the assay with ULK2 is listed as 0%; in the assay with ULK3, 0%; in the assay on VEGFR2, 8%; in the assay with VPS34, 0%; in the assay with VRK2, 19%; in the assay on WEE1, 9%. The “%Inh” value in the assay with WEE2 worked out at 3%; with WNK1, 0%; in the assay with WNK2 it was 8%; with WNK3, 12%; in the assay with WNK4 it was 35%; in the assay on YANK1, 9%. Moreover, the “%Inh” value in the assay with YANK2 and in the assay on YANK3 was 0% throughout.

Turning to `Cc1cccc(-c2nc(C)cc(Nc3ccncc3)n2)n1` [GSK257997], the “%Inh” value in the assay with TTK is reported as 0%; in the assay on TXK it was 0%; in [1], 0%; in [2] it was 15%; in the assay on TYRO3, 21%; in the assay on ULK1, 0%. Further, the “%Inh” value in the assay with ULK2 turned out to be 0%; in the assay with ULK3, 6%; in the assay on VEGFR2, 0%; with VPS34, 11%; in the assay with VRK2, 0%; in the assay on WEE1, 9%. Besides, the “%Inh” value is reported as 2% with WEE2; 6% in the assay on WNK1; 6% with WNK2; 6% in the assay with WNK3; 0% with WNK4; 10% in the assay on YANK1. Also, the “%Inh” value worked out at 0% in the assay on YANK2 and 5% in the assay on YANK3.

As to `NC(=O)c1nnc2ccccc2c1N`, the “%Inh” value came to 12% in the assay with TTK; 4% in the assay with TXK; 44% in assay [1]; 38% in assay [2]; 2% in the assay on TYRO3; 24% in the assay with ULK1. Also, the “%Inh” value is reported as 0% in the assay with ULK2; 29% in the assay on ULK3; 16% with VEGFR2; 20% in the assay with VPS34; 4% with VRK2; 9% in the assay on WEE1. The “%Inh” value with WEE2 was 20%; in the assay on WNK1 it was 8%; with WNK2, 0%; with WNK3 it was 0%; in the assay with WNK4, 9%; with YANK1, 23%. Besides, the “%Inh” value with YANK2 and with YANK3 was 0% throughout.

For `COc1ccc(Nc2nccc(-c3cccc(NC(=O)c4cc5cc(F)ccc5[nH]4)c3)n2)cc1` [GSK1229782], the “%Inh” value with TTK is recorded as 13%; with TXK it was 17%; in [1] it was 41%; in assay [2] it was 47%; in the assay with TYRO3, 23%; with ULK1, 16%. Moreover, the “%Inh” value in the assay on ULK2 was 0%; with ULK3, 23%; in the assay with VEGFR2, 4%; in the assay on VPS34 it was 33%; in the assay with VRK2 it was 27%; with WEE1, 33%. For the same molecule, the “%Inh” value with WEE2 worked out at 16%; in the assay on WNK1 it was 11%; with WNK2, 12%; in the assay with WNK3, 31%; with WNK4, 59%; with YANK1, 3%. Besides, the “%Inh” value in the assay on YANK2 is reported as 0%; with YANK3, 30%.

`Cc1nnc(-c2ccc3occ(-c4ccc(S(C)=O)cc4)c3c2)[nH]1` (stereo not drawn): the “%Inh” value with TTK was determined as 8%; with TXK, 0%; in [1], 8%; in [2], 59%; in the assay with TYRO3, 0%; with ULK1, 4%. Moreover, the “%Inh” value in the assay on ULK2 is listed as 23%; in the assay with ULK3, 14%; in the assay on VEGFR2, 1%; in the assay on VPS34 it was 88%; with VRK2, 0%; with WEE1, 0%. Besides, the “%Inh” value amounted to 32% in the assay with WEE2; 0% in the assay with WNK1; 19% in the assay on WNK2; 0% in the assay with WNK3; 0% in the assay on WNK4; 0% with YANK1. Further, the “%Inh” value in the assay on YANK2 and in the assay with YANK3 was 0% in each case.

The values above are taken from publication PMC5540273 (PLoS ONE, 2017).
